In PMC7862700, “An all-to-all approach to the identification of sequence-specific readers for epigenetic DNA modifications on cytosine” one finds binding signal data, which are given here for one sequence.

Common to all, as to test: DAPPL (digital affinity profiling via proximity ligation, sequencing); 10 mM Tris-HCl pH 7.5, 50 mM NaCl, 1 mM DTT, 4% glycerol, room temperature, 30 min; GST-TFs on glutathione beads, 16-mer random dsDNA library, 0.1% formaldehyde crosslink after washing; high values mean tight binding
Assay [1] deals with T1, FEV (Homo sapiens, UniProt Q99581 1-238).
T1 sequence: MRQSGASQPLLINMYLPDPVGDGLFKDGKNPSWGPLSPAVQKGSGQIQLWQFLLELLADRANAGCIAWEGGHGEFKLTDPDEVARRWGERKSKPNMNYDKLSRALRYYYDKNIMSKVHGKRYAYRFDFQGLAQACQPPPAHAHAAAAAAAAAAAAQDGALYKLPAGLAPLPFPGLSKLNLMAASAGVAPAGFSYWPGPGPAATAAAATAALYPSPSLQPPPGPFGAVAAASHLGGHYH
The following applies: protein: recombinant; tags: N-terminal GST; dsDNA, one strand shown. In a few lines:
(§1)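 Yeast served to express human transcription factors as GST fusions, which were then captured on glutathione beads and labelled with DNA barcodes. Pooled with a tag-only sample, they were incubated with 200 nmole of a 16-mer random double-stranded DNA library for 30 min at room temperature in Tris/NaCl/DTT/glycerol buffer, washed, crosslinked with 0.1% formaldehyde, ligated by proximity, amplified by PCR and sequenced. Dividing each hexamer's read frequency for a factor by its frequency for the tag-only sample gives the binding signal.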

Assay [2] deals with ETV5 (Homo sapiens, UniProt P41161 1-510). The following applies: protein: recombinant; tags: N-terminal GST; dsDNA, one strand shown. In a few lines:
as §1

The target in assay [3] is HSF1 (Homo sapiens, UniProt Q00613 1-529). The following applies: protein: recombinant; tags: N-terminal GST; chain copies: 3; dsDNA, one strand shown. Summed up:
as §1

Assay [4] addresses T2, SPIC (Homo sapiens, UniProt Q8N5J4 1-248).
T2 sequence: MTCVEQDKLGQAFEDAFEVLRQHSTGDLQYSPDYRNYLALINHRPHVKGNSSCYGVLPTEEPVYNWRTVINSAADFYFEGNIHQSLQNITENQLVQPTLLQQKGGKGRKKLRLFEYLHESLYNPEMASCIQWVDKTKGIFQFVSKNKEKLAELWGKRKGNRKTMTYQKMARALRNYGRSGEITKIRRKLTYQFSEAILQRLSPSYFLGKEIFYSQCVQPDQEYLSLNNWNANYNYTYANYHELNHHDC
Conditions: protein: recombinant; tags: N-terminal GST; dsDNA, one strand shown. In a few lines: as §1

Assay [5] deals with ELF4 (Homo sapiens, UniProt Q99607 1-663). Conditions: protein: recombinant; tags: N-terminal GST; dsDNA, one strand shown. Summed up:
as §1

Assay [6] addresses T3, ELK4 (Homo sapiens, UniProt P28324-2 1-405).
T3 sequence: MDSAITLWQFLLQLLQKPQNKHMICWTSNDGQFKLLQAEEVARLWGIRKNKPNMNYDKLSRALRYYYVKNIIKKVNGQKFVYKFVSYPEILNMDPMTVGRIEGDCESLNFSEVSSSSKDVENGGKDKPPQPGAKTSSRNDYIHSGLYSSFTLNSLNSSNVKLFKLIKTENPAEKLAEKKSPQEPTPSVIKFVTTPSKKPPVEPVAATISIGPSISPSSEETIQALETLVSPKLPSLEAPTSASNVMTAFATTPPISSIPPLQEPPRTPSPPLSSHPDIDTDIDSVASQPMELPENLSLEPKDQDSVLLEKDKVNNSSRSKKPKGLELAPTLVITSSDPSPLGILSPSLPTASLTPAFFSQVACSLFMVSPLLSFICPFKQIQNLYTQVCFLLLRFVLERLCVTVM
Conditions: protein: recombinant; tags: N-terminal GST; dsDNA, one strand shown. Summed up: as §1

Assay [7] has as its target T4, ETV2 (Homo sapiens, UniProt O00321 1-342).
T4 sequence: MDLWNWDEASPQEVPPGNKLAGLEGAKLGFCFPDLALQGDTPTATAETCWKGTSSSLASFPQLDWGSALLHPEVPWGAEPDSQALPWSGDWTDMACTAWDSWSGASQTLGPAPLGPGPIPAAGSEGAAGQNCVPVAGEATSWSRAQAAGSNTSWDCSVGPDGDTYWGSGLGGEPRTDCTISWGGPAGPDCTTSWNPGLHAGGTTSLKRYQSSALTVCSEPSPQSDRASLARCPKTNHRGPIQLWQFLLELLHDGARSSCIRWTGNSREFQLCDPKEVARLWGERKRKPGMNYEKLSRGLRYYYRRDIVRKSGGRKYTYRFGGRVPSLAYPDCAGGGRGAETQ
Conditions: protein: recombinant; tags: N-terminal GST; dsDNA, one strand shown. Summed up: as §1

Assay [8] concerns the target T5, ELF3 (Homo sapiens, UniProt P78545 1-371).
T5 sequence: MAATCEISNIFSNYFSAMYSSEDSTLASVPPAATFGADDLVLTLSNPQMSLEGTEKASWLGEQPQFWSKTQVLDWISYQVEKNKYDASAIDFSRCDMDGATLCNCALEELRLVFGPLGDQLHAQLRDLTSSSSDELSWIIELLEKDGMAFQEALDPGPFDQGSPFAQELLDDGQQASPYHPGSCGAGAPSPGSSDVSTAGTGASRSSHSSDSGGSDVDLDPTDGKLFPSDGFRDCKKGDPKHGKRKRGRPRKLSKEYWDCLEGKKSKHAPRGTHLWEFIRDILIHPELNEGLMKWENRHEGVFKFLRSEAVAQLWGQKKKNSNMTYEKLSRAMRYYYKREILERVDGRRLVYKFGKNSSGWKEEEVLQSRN
The following applies: protein: recombinant; tags: N-terminal GST; dsDNA, one strand shown. In a few lines:
as §1

Assay [9] concerns the target CRX (Homo sapiens, UniProt O43186 1-299). The following applies: protein: recombinant; tags: N-terminal GST; dsDNA, one strand shown. Summed up:
as §1

Assay [10] concerns the target ETV1 (Homo sapiens, UniProt P50549 1-477). Conditions: protein: recombinant; tags: N-terminal GST; dsDNA, one strand shown. In a few lines: as §1
The target in assay [11] is T6, ERF (Homo sapiens, UniProt P50548 1-548).
T6 sequence: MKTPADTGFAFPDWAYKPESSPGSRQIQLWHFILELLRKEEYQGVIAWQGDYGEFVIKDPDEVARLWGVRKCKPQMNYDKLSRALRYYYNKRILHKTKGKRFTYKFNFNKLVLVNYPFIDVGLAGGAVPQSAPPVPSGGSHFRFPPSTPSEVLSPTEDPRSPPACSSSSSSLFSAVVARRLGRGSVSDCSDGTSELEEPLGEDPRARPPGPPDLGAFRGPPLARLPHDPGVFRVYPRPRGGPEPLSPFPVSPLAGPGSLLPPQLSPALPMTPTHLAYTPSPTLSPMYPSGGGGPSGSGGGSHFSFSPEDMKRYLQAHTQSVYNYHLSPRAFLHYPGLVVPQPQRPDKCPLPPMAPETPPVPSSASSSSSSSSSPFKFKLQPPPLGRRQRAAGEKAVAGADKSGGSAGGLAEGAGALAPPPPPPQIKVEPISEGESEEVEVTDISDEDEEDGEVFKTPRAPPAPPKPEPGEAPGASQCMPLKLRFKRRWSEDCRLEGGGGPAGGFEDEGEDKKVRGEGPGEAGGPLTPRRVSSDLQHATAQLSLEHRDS
The following applies: protein: recombinant; tags: N-terminal GST; dsDNA, one strand shown. Summed up: as §1

In assay [12] the target is T7, ETV3L (Homo sapiens, UniProt Q6ZN32 1-361).
T7 sequence: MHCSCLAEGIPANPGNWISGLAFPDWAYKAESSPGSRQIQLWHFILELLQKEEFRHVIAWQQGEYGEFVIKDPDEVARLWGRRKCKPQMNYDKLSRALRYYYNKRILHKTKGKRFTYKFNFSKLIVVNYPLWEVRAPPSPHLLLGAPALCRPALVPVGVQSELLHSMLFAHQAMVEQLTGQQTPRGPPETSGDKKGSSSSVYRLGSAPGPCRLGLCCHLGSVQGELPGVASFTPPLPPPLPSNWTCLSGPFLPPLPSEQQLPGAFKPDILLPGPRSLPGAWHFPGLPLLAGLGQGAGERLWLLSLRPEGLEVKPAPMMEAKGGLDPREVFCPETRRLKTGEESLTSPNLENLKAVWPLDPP
Conditions: protein: recombinant; tags: N-terminal GST; dsDNA, one strand shown. Summed up: as §1

The target of assay [13] is T8, ETS2 (Homo sapiens, UniProt P15036 1-469).
T8 sequence: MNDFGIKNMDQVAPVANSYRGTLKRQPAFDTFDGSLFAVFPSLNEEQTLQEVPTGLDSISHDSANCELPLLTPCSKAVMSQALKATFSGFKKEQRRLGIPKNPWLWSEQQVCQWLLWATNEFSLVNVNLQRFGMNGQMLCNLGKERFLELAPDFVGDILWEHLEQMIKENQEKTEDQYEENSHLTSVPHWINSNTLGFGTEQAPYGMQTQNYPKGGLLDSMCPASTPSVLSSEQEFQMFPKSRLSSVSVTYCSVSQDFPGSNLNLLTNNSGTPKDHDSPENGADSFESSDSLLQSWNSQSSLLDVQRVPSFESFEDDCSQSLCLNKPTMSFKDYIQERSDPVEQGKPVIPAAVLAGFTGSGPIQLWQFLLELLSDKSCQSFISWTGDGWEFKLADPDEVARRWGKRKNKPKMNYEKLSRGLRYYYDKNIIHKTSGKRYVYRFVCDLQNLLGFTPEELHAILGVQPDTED
The following applies: protein: recombinant; tags: N-terminal GST; dsDNA, one strand shown. Summed up:
as §1

Assay [14] addresses T9, SPDEF (Homo sapiens, UniProt O95238 1-335).
T9 sequence: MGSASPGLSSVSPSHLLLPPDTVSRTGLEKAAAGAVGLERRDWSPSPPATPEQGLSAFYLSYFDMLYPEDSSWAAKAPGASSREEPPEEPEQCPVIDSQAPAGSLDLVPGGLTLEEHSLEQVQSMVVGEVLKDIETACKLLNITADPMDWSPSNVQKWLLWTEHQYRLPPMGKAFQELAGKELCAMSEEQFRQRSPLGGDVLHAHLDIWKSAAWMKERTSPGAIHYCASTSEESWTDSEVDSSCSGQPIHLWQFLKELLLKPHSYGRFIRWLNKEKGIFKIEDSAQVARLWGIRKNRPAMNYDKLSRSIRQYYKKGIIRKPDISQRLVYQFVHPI
Conditions: protein: recombinant; tags: N-terminal GST; dsDNA, one strand shown. Summed up:
as §1

The target in assay [15] is T10, ETV7 (Homo sapiens, UniProt Q9Y603 1-341).
T10 sequence: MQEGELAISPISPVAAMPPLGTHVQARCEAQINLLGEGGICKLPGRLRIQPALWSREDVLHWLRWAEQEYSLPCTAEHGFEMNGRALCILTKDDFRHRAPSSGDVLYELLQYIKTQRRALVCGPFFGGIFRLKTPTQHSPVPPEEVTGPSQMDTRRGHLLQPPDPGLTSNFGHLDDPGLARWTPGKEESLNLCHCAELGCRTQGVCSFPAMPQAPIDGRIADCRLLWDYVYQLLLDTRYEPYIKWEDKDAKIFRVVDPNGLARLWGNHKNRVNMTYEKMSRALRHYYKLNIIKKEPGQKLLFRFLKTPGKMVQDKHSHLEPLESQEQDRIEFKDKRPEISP
Conditions: protein: recombinant; tags: N-terminal GST; dsDNA, one strand shown. In a few lines: as §1

The target of assay [16] is T11, ELF5 (Homo sapiens, UniProt Q9UKW6-2 1-255).
T11 sequence: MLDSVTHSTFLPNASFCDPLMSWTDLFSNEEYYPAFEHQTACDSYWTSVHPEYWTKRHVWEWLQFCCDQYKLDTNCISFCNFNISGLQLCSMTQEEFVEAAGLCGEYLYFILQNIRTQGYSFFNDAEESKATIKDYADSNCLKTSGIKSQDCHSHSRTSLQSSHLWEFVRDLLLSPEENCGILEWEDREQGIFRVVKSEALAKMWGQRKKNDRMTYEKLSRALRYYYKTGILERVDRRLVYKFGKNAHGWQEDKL
The following applies: protein: recombinant; tags: N-terminal GST; dsDNA, one strand shown. In a few lines: as §1

Assay [17] deals with T12, ETV3 (Homo sapiens, UniProt P41162-2 1-143).
T12 sequence: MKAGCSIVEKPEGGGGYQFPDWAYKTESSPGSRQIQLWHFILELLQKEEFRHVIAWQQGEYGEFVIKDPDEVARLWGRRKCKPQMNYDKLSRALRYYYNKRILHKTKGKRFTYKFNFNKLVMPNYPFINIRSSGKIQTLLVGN
Conditions: protein: recombinant; tags: N-terminal GST; dsDNA, one strand shown. Summed up:
as §1

Assay [18] addresses ETV6 (Homo sapiens, UniProt P41212 1-452). The following applies: protein: recombinant; tags: N-terminal GST; dsDNA, one strand shown. In a few lines:
as §1

ETV1, sequence (P50549 whole entry): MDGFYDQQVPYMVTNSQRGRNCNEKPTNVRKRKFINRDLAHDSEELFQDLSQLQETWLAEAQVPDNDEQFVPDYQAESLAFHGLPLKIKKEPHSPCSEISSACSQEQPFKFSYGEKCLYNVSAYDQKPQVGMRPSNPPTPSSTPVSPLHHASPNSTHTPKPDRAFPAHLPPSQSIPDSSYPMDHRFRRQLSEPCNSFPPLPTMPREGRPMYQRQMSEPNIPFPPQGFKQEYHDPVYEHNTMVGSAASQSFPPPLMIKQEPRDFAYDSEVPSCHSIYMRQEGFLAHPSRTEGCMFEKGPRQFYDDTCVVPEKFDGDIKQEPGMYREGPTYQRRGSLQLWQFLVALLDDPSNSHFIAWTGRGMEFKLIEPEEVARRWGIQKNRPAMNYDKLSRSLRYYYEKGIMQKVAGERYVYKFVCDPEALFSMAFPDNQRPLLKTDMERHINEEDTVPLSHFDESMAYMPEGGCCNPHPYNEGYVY
CRX, sequence (O43186 whole entry): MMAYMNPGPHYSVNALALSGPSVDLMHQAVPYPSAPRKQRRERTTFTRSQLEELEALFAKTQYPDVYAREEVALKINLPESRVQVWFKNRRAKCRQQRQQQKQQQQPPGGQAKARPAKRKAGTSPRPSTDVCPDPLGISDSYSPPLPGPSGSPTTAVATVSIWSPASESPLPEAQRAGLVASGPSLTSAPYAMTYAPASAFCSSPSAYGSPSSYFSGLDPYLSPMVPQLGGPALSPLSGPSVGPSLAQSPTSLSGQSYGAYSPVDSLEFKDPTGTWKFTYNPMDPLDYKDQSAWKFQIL
HSF1, sequence (Q00613 whole entry): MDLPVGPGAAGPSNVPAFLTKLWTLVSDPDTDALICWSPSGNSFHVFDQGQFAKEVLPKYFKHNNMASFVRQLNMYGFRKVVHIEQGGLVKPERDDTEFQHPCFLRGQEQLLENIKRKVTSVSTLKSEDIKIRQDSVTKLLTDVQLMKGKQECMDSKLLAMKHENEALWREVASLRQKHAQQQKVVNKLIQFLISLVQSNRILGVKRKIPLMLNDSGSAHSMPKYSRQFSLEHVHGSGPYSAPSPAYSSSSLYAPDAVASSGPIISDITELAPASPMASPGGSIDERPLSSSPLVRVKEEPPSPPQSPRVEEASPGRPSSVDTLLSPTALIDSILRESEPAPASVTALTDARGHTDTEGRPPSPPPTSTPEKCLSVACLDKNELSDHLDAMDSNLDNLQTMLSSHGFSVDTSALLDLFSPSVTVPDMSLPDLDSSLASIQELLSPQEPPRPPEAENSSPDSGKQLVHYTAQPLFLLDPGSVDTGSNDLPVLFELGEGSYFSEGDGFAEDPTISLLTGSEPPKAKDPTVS
ELF4, sequence (Q99607 whole entry): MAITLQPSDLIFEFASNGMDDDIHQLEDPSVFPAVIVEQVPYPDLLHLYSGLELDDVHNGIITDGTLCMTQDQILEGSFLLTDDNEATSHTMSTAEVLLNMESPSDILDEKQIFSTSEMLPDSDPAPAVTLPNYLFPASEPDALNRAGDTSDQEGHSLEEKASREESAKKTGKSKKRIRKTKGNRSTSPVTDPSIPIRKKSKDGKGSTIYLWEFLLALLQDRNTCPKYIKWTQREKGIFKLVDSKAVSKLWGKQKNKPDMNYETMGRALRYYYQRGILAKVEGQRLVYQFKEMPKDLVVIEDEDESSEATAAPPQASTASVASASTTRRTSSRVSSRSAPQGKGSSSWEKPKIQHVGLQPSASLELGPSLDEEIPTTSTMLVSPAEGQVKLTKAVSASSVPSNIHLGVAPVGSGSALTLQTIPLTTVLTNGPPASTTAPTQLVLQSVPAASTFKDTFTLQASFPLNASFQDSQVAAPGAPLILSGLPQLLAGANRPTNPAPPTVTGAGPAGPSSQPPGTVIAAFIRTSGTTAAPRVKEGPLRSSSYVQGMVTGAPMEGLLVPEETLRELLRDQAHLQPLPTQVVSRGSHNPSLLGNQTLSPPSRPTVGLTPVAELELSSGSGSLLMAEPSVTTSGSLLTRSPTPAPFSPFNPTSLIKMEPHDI
ETV6, sequence (P41212 whole entry): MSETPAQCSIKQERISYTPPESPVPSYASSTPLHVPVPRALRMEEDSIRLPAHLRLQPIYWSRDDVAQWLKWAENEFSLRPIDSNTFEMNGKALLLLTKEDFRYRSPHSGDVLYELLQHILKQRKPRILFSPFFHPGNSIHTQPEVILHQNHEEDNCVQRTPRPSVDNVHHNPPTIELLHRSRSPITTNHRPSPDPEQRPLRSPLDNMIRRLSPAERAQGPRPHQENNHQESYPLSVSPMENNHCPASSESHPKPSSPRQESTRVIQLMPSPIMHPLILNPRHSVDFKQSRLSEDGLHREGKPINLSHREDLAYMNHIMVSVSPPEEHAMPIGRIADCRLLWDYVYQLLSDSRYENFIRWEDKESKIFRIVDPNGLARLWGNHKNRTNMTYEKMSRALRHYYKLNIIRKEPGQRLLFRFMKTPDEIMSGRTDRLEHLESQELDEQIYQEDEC
ETV5, sequence (P41161 whole entry): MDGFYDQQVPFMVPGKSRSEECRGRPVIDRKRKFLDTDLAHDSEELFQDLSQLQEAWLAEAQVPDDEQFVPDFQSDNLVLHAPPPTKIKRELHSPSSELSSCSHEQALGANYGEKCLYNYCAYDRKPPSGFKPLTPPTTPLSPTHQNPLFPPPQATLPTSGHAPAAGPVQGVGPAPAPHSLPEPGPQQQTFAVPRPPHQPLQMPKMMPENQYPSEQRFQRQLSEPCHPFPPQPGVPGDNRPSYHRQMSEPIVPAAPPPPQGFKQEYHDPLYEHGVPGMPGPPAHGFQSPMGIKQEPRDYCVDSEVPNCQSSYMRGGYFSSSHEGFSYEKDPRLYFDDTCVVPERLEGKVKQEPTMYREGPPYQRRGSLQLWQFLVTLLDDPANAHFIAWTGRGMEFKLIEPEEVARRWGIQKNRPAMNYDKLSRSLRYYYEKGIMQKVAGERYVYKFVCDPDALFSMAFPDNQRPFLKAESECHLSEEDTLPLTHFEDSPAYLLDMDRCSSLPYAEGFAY

ACTATG: the binding signal in [1] is 1.21 fold enrichment (6-mer frequency, TF over GST control); in [2], 1.19 fold enrichment (6-mer frequency, TF over GST control); in assay [3], 1.09 fold enrichment (6-mer frequency, TF over GST control); in assay [4] it was 1.37 fold enrichment (6-mer frequency, TF over GST control); in [5], 1.26 fold enrichment (6-mer frequency, TF over GST control); in assay [6], 1.08 fold enrichment (6-mer frequency, TF over GST control). Besides, the binding signal in assay [7] was 1.24 fold enrichment (6-mer frequency, TF over GST control); in [8], 1.09 fold enrichment (6-mer frequency, TF over GST control); in [9] it was 1.02 fold enrichment (6-mer frequency, TF over GST control); in assay [10], 1.24 fold enrichment (6-mer frequency, TF over GST control); in assay [11], 1.15 fold enrichment (6-mer frequency, TF over GST control); in [12], 1.2 fold enrichment (6-mer frequency, TF over GST control). Also, the binding signal in assay [13] is 1.3 fold enrichment (6-mer frequency, TF over GST control); in assay [14], 1.28 fold enrichment (6-mer frequency, TF over GST control); in [15] it was 1.18 fold enrichment (6-mer frequency, TF over GST control); in assay [16], 1.16 fold enrichment (6-mer frequency, TF over GST control); in assay [17], 1.25 fold enrichment (6-mer frequency, TF over GST control); in assay [18], 1.19 fold enrichment (6-mer frequency, TF over GST control).
